DT40 TDP1 CPT = growth inhibition of DT40 Tdp1-/-;hTDP1 cells with camptothecin (screen for TDP1 inhibitors); chicken DT40 Tdp1-/-;hTDP1 cells + 20 nM CPT, ATP luminescence, 48 h; Potency, µM (doses to about 46.2 µM), inactives show top-dose activity change, negative = growth inhibition, actives largely listed as inhibitors; actives 12% (n = 420,000); AID 686979; note: potency is the fitted concentration of half-maximal effect; nearly all actives have a fitted effect of over 55% in size
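Chicken DT40 Tdp1-/- cells complemented with human TDP1, 400 cells/well, exposed to compounds plus 20 nM camptothecin for at least 48 h at 37 C; viability read as ATP content by CellTiter-Glo luminescence.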
HT1080NT lethal = kills 2HG-producing HT-1080-NT fibrosarcoma cells | HT-1080-NT fibrosarcoma viability, CellTiter-Glo ATP luminescence, 48 h | Potency, µM (titrated, usually from 46.1 µM), without a hit: top-dose activity, negative = less viability, most hits filed as cytotoxic | actives 1.6% (n = 360,000) | AID 686970;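 note: NT is the 2HG producing partner of a matched IDH1 knockdown line; potency is the fitted concentration of half-maximal effect; 0% = DMSO-treated cells and -100% = media-only wells without cells; nearly all actives have a fitted effect of over 55% in size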
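HT-1080-NT; 750 cells/well; 5% FBS RPMI; 48 h compound, 37 degrees C; CellTiter-Glo luminescence; curve fitting and curve-class assignment.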
12-LOX inh = ALOX12 (human) lipoxygenase inhibition | P18054 | purified 12hLO, xylenol orange hydroperoxide absorbance | Potency, µM (titrated, usually from 108 µM), for inactives: at the highest dose activity change, negative = inhibition, hits mostly inhibitors | actives 1.1% (n = 580,000) | AID 1671190; note: potency is the fitted concentration of half-maximal effect
Target sequence (P18054 whole entry, looked up): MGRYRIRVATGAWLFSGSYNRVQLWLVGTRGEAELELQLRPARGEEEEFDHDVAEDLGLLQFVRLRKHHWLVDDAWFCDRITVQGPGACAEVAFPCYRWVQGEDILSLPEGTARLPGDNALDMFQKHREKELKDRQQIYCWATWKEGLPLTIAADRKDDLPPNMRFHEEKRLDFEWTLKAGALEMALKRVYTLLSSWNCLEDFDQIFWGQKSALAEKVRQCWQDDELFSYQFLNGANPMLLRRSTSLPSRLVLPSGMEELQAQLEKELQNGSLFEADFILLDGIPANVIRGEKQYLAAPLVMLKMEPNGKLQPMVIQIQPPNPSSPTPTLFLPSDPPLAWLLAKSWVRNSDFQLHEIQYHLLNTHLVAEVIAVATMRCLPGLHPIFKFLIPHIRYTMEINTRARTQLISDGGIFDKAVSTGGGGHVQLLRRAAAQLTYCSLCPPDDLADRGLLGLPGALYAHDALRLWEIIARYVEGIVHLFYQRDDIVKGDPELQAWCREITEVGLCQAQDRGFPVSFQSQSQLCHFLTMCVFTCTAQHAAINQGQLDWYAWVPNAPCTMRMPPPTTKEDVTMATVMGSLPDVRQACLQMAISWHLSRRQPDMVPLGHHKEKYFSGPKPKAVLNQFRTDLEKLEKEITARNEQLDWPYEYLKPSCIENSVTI
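Purified human 12hLO at 150 nM in 25 mM Hepes, 0.01% Triton X-100, pH 7.0, preincubated 15 min at room temperature with compound. Reaction started with 40 uM arachidonic acid, 30 min at room temperature. Hydroperoxide measured by Fe-xylenol orange, 573/405 nm absorbance ratio.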
HT1080 IDH1KD tx = toxicity to HT-1080 IDH1 knockdown cells (counter line) | actives 2% (n = 360,000) | HT-1080 IDH1 knockdown viability, ATP luminescence, 48 h | Potency, µM (doses to about 46.1 µM), inactives show at the highest dose activity, negative = toxicity, usual class: cytotoxic;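 note: potency is the fitted concentration of half-maximal effect; 0% = DMSO wells and -100% = cell-free medium wells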
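In this qHTS, HT-1080 cells depleted of IDH1 are exposed for 48 h at 37 °C to compound titrations. Toxicity is scored from CellTiter-Glo luminescence, with DMSO as full viability and medium alone as none.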
DT40 TDP1 no CPT = qHTS for Inhibitors of human tyrosyl-DNA phosphodiesterase 1 (TDP1): qHTS in cells in absence of CPT; DT40 Tdp1-/- hTDP1 cells, no CPT, ATP luminescence, 48 h; Potency, µM (highest dose often 46.2 µM), for inactives: at the highest dose activity change, negative = growth inhibition, hits mostly inhibitors; actives 15% (n = 420,000); AID 686978, 2013; note: potency is the fitted concentration of half-maximal effect; nearly all actives have a fitted effect of over 55% in size
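Stably hTDP1-transfected Tdp1-null chicken DT40 cells were treated with library compounds minus camptothecin and grown for at least 48 hr at 37 °C, after which cellular ATP was quantified by luminescence.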
IL-1B inflam inh = blocks inflammasome-driven IL-1 beta release; THP-1 LPS/ATP IL-1B secretion, AlphaLISA, 16 h; stronger effect = lower value; activity change, % at 57.5 µM; actives 4.7% (n = 360,000); AID 743279; in the data active = activity change below about -50%; inconclusive = mostly about -30% to -49%
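Secreted IL-1B measured by AlphaLISA bead assay after 16 h compound exposure of THP-1 cells; compounds (final up to 57.5 uM) added 1 h before LPS (250 ng/mL) and ATP (1.25 mM) stimulation; lower signal means less secretion.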
* = called active by the depositor; i = inactive; ? = inconclusive; . = no result shown; [ ] = dose if it differs, or a comment. Many of the other results were omitted from the sample, so hits are more common in it than they were. Unless noted, calls come from the whole dose curve; as a rule, active = well fitted curve in the direction sought with a large enough effect; inconclusive = small, poorly fitted or top-dose-only effect, or another doubt; inactive = no such curve, though single readings can be large; an effect the other way counts as inactive or inconclusive. Unless noted, % is set by controls: 0 for no effect and ±100 for the full control effect.

SMILES	DT40 TDP1 CPT	HT1080NT lethal	12-LOX inh	HT1080 IDH1KD tx	DT40 TDP1 no CPT	IL-1B inflam inh
Cc1ccc(Cl)cc1NC(=O)CSc1nc2c(c(=O)[nH]1)CN(Cc1ccccc1)CC2	-16%	.	-3%	.	?	.
CS(=O)(=O)Oc1ccc2c(NC(N)=O)c(C(=O)c3ccc(Cl)cc3Cl)oc2c1	.	.	-18%[57.4 µM]	.	.	.
CCOc1cc(/C=N/Nc2nnc(C)n2N)ccc1O	?	?	?	23µM*	-7%	0
CCCCC(=O)Nc1nc2c(OC)ccc(OC)c2s1	-27%	-6%	0%	-13%	-4%	29
COc1ccc(OC)c2nc3c(C(=O)NCCN(C)C)cccc3nc12	1.6µM*	?	-6%	21µM*	2.6µM*	-100*
O=C(COc1ccc2c(=O)c(-c3ccccc3)coc2c1)Nc1nccs1	.	.	-20%	.	.	.
Cc1noc(C)c1CCc1nc(C2CCOCC2)n[nH]1	.	.	40%	.	.	.
CNC(=S)N/N=C(\C)c1ccc2c(c1)OCO2	21%	14%	13%	12%	?	?
O=C(Nc1cccc(C(F)(F)F)c1)C1CCN(S(=O)(=O)c2cccnc2)CC1	?	-1%	-14%	-3%	21µM*	9
O=C(c1ccccc1)N1CCCc2ccccc21	-18%	1%	0%	2%	?	15
S=C(Nc1cc(Cl)cc(Cl)c1)NC1CCN(Cc2ccccc2)CC1	8.2µM*	16µM*	?	?	6.5µM*	-66*
Cc1nc(Nc2ccc(Cl)c(Cl)c2)sc1C(=O)Nc1ccccc1	6.5µM*	?	?	-23%	15µM*	-26
COc1ccc(NC2=C(Cl)C(=O)N(c3ccccc3)C2=O)c(OC)c1	18µM*	12%	-9%	6%	8%	-22
O=C(NC(=S)N1CCc2ccccc21)c1ccccc1Cl	?	-19%	-12%	-9%	?	-14
COc1ccc(CNC(=O)c2c(Nc3ccc(OC)cc3OC)sc(C(=O)c3ccc(Cl)cc3)c2N)cc1	?	.	3%	.	?	.
COc1ccc(-c2oc3ccc(C)cc3c(=O)c2O)cc1OC	12µM*	.	.	.	?	.
O=S1(=O)CCO[C@H]2CCCC[C@@H]2N1Cc1cccc(F)c1	-29%	.	.	.	-18%	.
Cn1c2ccncc2c2cc([N+](=O)[O-])ccc21	.	.	-2%	.	.	.
CCOc1ccccc1NC(=O)COC(=O)/C=C/c1cccs1	-18%	1%	-31%	-1%	18µM*	-17
O=C(NC(C1CC1)C1CC1)c1ccc(F)c(F)c1	.	.	7%	.	.	.
O=[N+]([O-])c1ccc(C(O)CN=Cc2ccc(O)cc2O)cc1 (stereo unspecified)	23µM*	12µM*	?	8.2µM*	?	0
O=S(Cc1ccc(Br)cc1)Cc1nnc(SCc2c(F)cccc2Cl)n1-c1ccccc1 (stereo unspecified)	15µM*	-5%	?	-24%	9.2µM*	-62*
COc1ccc(-c2cc(C(F)(F)F)nc(SCC(=O)N(C)Cc3ccccc3)n2)cc1	23µM*	.	-14%	.	?	.
Cc1cccc(NC(=O)NC(C)CCc2ccccc2)c1 (stereo unspecified)	-18%	1%	1%	-7%	-17%	-57*
COc1ccccc1-c1cc(C(F)(F)F)nc(S(=O)(=O)CCCC(=O)O)n1	14µM*	11µM*	18%	8.9µM*	?	-87*
SMILES	DT40 TDP1 CPT	HT1080NT lethal	12-LOX inh	HT1080 IDH1KD tx	DT40 TDP1 no CPT	IL-1B inflam inh
Cc1ccsc1CCN1C(=O)N(c2ccccc2)C(=O)C1CC(=O)Nc1ccc(Cl)cc1 (stereo unspecified)	26µM*	.	?	.	?	.
COc1cccc(C(=O)N[C@H](C(=O)N2CCC[C@H]2C(=O)NCCc2ccccc2Cl)C2CCCCC2)c1	.	.	-26%	.	.	.
COCCc1noc([C@@H]2CC(F)(F)CN2C(=O)c2cc(C)on2)n1	.	.	42%	.	.	.
O=C(CC1(CC2=NS(=O)(=O)c3ccccc3N2)CCCC1)NCCc1ccccc1	15µM*	-10%	-13%	-6%	?	-12
O=C(NCCn1ccnc1-c1cc2n(n1)CCCNC2)c1ccncc1	.	.	32%	.	.	.
O=C(Cc1ccc(Cl)cc1Cl)Nc1cccc(S(=O)(=O)Nc2ccccc2F)c1	15µM*	0%	?	-26%	23µM*	-102*
COC(=O)c1ccc(NC(=O)Nc2cccc(F)c2)cc1	?	?	-15%	?	?	-92*
COc1ccccc1CN1CCC(CNC(=O)c2cnn(-c3ccc(Cl)cc3)c2C2CCN(C(=O)OC(C)(C)C)CC2)CC1	3.7µM*	.	-6%	.	5.2µM*	.
COc1ccc(S(=O)(=O)N2CCN(c3cc(N4CCCCC4)nc(C)n3)CC2)c(C)c1C	.	.	-3%	.	.	.
CCCCCCCCCCCCCCCC(=O)OC[C@@H](NC(=O)C(Cl)Cl)[C@H](O)c1ccc([N+](=O)[O-])cc1	-2%	.	?	.	5%	.
CC1(CCCCN2CCOCC2)COc2ccc(C(=O)NCc3ccccc3)cc2N1 (stereo unspecified)	.	.	-2%[176 µM]	.	.	.
O=C(Nc1ccc(N2CCN(C(=O)c3ccccc3)CC2)cc1)c1cccs1	18µM*	-5%	14%	-8%	21µM*	-59*
CCOc1ccc(C2CC(c3cccc(C)c3)n3ncnc3N2)cc1 (stereo unspecified)	13µM*	4%	420%	-7%	23µM*	-12
C[N+](C)(CCCCCI)c1ccc(/C=C/c2nc3ccccc3s2)cc1	1µM*	.	.	.	0.56µM*	.
CCCCNc1ccc(C(CC(N)=O)NC(=O)Cc2cccc3ccccc23)cc1[N+](=O)[O-] (stereo unspecified)	-7%	10%	?	7%	-21%	-1
CCOc1cc(C2C(C#N)=C(N)OC(C)=C2C(C)=O)c(Br)c(Br)c1OC(C)C (stereo unspecified)	4.6µM*	7.3µM*	.	15µM*	4.6µM*	0
CCCCn1c(CN2CCN(c3ccccc3)CC2)nc2c1c(=O)n(C)c(=O)n2C	1.5µM*	-12%	8%	-14%	2.3µM*	62

Source: PubChem BioAssay
